Results on 31 molecules are retold here after ChEMBL document CHEMBL1961873, “Compounds: GSK PKIS; Assays: Nanosyn kinase panel” (2012).

Values joined by “and” are separate entries in the source; they are usually repeats but may differ in a detail not shown here. Identical values can stand only once.

RAF proto-oncogene serine/threonine-protein kinase (Homo sapiens), sequence (P04049 whole entry): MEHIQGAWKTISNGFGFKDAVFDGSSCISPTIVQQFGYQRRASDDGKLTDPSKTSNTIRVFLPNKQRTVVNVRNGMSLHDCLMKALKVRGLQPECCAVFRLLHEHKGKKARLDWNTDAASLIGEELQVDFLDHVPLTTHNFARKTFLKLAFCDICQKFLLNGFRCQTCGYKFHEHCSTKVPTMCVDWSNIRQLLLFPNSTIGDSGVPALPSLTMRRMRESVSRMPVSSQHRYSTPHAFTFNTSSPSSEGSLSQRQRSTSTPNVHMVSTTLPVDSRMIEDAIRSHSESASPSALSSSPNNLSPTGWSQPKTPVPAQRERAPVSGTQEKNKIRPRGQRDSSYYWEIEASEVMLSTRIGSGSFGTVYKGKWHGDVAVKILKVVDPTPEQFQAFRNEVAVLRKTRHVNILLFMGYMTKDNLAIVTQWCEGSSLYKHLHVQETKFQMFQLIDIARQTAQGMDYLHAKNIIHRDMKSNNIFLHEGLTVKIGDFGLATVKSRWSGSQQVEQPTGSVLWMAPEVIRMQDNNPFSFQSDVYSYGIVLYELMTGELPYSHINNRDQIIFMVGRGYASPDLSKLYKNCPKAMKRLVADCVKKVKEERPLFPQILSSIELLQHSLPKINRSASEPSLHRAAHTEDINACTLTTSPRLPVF

The first test has as its target RAF proto-oncogene serine/threonine-protein kinase (Homo sapiens) (UniProt P04049). The following applies: at 0.1 µM.
For the molecule `O=C1Nc2ccccc2/C1=C1\CCc2cc(O)ccc21`, the inhibition was determined as 0.39%.
As for `CCS(=O)(=O)c1ccc(OC)c(Nc2ncc(-c3cccc(C(C)=O)c3)o2)c1`, the inhibition is 5.57%.
Regarding `Cc1ccc(-c2cc3c(NC(=O)C4CC4)ncnc3o2)cc1`, the inhibition is -0.84%.
Regarding `COc1ccc(-c2nn3ncccc3c2-c2ccnc(Nc3ccc(F)c(F)c3)n2)cc1`, the inhibition worked out at 0.22%.
On the same count and under the same terms, in the case of `O=C(Nc1n[nH]c2nnc(-c3cccnc3)cc12)C1CC1` it was -2.58%; in that of `O=C(O[C@H]1CN[C@H](C#Cc2cc3ncnc(Nc4ccc5c(ccn5Cc5cc(F)ccc5F)c4)c3s2)C1)N1CCOCC1`, 1.88%.
For `COc1cccc(Nc2nccc(-c3cnn4ncccc34)n2)c1`, the inhibition is 2.53%.
Same read-out and setting: in the case of `Nc1nccc(-c2c(-c3ccc(F)cc3)ncn2C2CCNCC2)n1` it was -3.57% and -1.58%; in that of `NC(=O)c1ccc2c(-c3ccnc(NCCCO)n3)c(-c3ccc(F)cc3)nn2c1`, -3.29%.
The same measure, in the same setting: in the case of `CS(=O)(=O)Nc1ccc(-c2cc(-c3ccccc3)cc(C(N)=O)c2N)cc1` it was -0.86%.
As to `CS(=O)(=O)Nc1ccc(-c2ccc3c(NC(=O)C4CC4)n[nH]c3c2)cc1`, the inhibition came out at 4.35%.
Still for that read-out and setting: for `Cn1c(-c2nonc2N)nc2cnccc21` the value was 2.49%.
`CC1=C(C(=O)Nc2ccc3[nH]ncc3c2)C(c2ccc(F)cc2)N=C(c2ccc(C(F)(F)F)nc2)N1` (configuration not stated): the inhibition was 1.11%.
Same read-out and setting: for `c1ccc(-c2n[nH]cc2-c2ccnc(-c3ccc(OCCn4ccnc4)cc3)c2)nc1` the value was -0.53%.
In the case of `CS(=O)(=O)CCNCc1ccc(-c2ccc3ncnc(Nc4ccc(OCc5cccc(C(F)(F)F)c5)cc4)c3c2)o1`, the inhibition is 1.96%.
Consider `FC(F)(F)CNc1nccc(-c2cnn3ncccc23)n1`, for which the inhibition is -1.22%.
Regarding `COc1ccc2ncn(-c3cc(O[C@H](C)c4ccccc4C(F)(F)F)c(C(N)=O)s3)c2c1`, the inhibition was -0.27%.
Take `N#Cc1cccc(Nc2ncc(-c3ccccc3)o2)c1`: the inhibition was -1.08%.
On the same count and under the same terms, for `CCN1CCC(C(=O)Nc2n[nH]c3nnc(-c4cccc(F)c4F)cc23)CC1` the value was -4.36%; for `CNC(=O)c1ncccc1Nc1nc(Nc2cc3c(cc2OC)CCCN3C(=O)CN(C)C)nc2[nH]ccc12`, -1.22%.
Same read-out and setting: in the case of `CNC(=O)c1cncc(/C=C/c2ccccc2C)c1` it was 5.82%.
On to `CS(=O)(=O)CCNCc1ccc(-c2ccc3ncnc(Nc4ccc(OCc5ccccc5)cc4)c3c2)o1`, for which the inhibition is -0.67%.
The same measure, in the same setting: for `CS(=O)(=O)CCNCc1ccoc1-c1ccc2ncnc(Nc3ccc(OCc4ccccc4)cc3)c2c1` the value was -1.29%; for `COc1cc2c(cc1Nc1nc(Nc3cccc(F)c3C(N)=O)c3cc[nH]c3n1)N(C(=O)CN1CCN(C(C)C)CC1)CC2`, 0.97%.
As to `CN1CCC(n2cnc(-c3ccc(F)cc3)c2-c2ccnc(NCCO)n2)CC1`, the inhibition is -1.57%.
The same measure, in the same setting: in the case of `CCn1c(-c2nonc2N)nc2cncc(C(=O)NCCNC)c21` it was 2.61%; in that of `OCCCNc1nccc(-c2c(-c3ccc(F)cc3)nn3cc(C(F)(F)F)ccc23)n1`, 0.53%; in that of `NS(=O)(=O)c1ccc(N/N=C2\C(=O)Nc3ccc(C(=O)NCc4ccncc4)cc32)cc1`, 0.58%.
`CC1(C)CC(n2cnc(-c3ccc(F)cc3)c2-c2ccnc(N)n2)CC(C)(C)N1`: the inhibition stood at 6.47%.
On the same count and under the same terms, for `COC(=O)Nc1nc2ccc(Oc3ccc(NC(=O)Nc4cc(C(F)(F)F)ccc4F)cc3)cc2s1` the value was 8.71%; for `COc1c(C(N)=O)cc(-c2ccc(Cl)cc2)cc1-c1ccc(S(N)(=O)=O)cc1`, 2.31%.

For the next test the target is unchanged. The following applies: at 1 µM.
`O=C1Nc2ccccc2/C1=C1\CCc2cc(O)ccc21`: the inhibition is -4.27%.
The same measure, in the same setting: for `CCS(=O)(=O)c1ccc(OC)c(Nc2ncc(-c3cccc(C(C)=O)c3)o2)c1` the value was 8.87%; for `Cc1ccc(-c2cc3c(NC(=O)C4CC4)ncnc3o2)cc1`, -2.51%; for `COc1ccc(-c2nn3ncccc3c2-c2ccnc(Nc3ccc(F)c(F)c3)n2)cc1`, -4.25%.
Take `O=C(Nc1n[nH]c2nnc(-c3cccnc3)cc12)C1CC1`: the inhibition was -3.13%.
On the same count and under the same terms, in the case of `O=C(O[C@H]1CN[C@H](C#Cc2cc3ncnc(Nc4ccc5c(ccn5Cc5cc(F)ccc5F)c4)c3s2)C1)N1CCOCC1` it was -3.01%; in that of `COc1cccc(Nc2nccc(-c3cnn4ncccc34)n2)c1`, -1.47%.
On the same count and under the same terms, in the case of `Nc1nccc(-c2c(-c3ccc(F)cc3)ncn2C2CCNCC2)n1` it was 8.14% and -2.89%; in that of `NC(=O)c1ccc2c(-c3ccnc(NCCCO)n3)c(-c3ccc(F)cc3)nn2c1`, -4.3%; in that of `CS(=O)(=O)Nc1ccc(-c2cc(-c3ccccc3)cc(C(N)=O)c2N)cc1`, -4.37%.
Consider `CS(=O)(=O)Nc1ccc(-c2ccc3c(NC(=O)C4CC4)n[nH]c3c2)cc1`, for which the inhibition is 5.45%.
Take `Cn1c(-c2nonc2N)nc2cnccc21`: the inhibition is 8.87%.
For the molecule `CC1=C(C(=O)Nc2ccc3[nH]ncc3c2)C(c2ccc(F)cc2)N=C(c2ccc(C(F)(F)F)nc2)N1` (configuration not stated), the inhibition is -4.26%.
Still for that read-out and setting: for `c1ccc(-c2n[nH]cc2-c2ccnc(-c3ccc(OCCn4ccnc4)cc3)c2)nc1` the value was -2.1%; for `CS(=O)(=O)CCNCc1ccc(-c2ccc3ncnc(Nc4ccc(OCc5cccc(C(F)(F)F)c5)cc4)c3c2)o1`, -2.29%.
Same read-out and setting: in the case of `FC(F)(F)CNc1nccc(-c2cnn3ncccc23)n1` it was -1%.
As to `COc1ccc2ncn(-c3cc(O[C@H](C)c4ccccc4C(F)(F)F)c(C(N)=O)s3)c2c1`, the inhibition was 0.1%.
As to `N#Cc1cccc(Nc2ncc(-c3ccccc3)o2)c1`, the inhibition was -0.15%.
The same measure, in the same setting: in the case of `CCN1CCC(C(=O)Nc2n[nH]c3nnc(-c4cccc(F)c4F)cc23)CC1` it was -2.59%.
Same read-out and setting: in the case of `CNC(=O)c1ncccc1Nc1nc(Nc2cc3c(cc2OC)CCCN3C(=O)CN(C)C)nc2[nH]ccc12` it was -9.95%; in that of `CNC(=O)c1cncc(/C=C/c2ccccc2C)c1`, -2.68%; in that of `CS(=O)(=O)CCNCc1ccc(-c2ccc3ncnc(Nc4ccc(OCc5ccccc5)cc4)c3c2)o1`, 2.22%.
As to `CS(=O)(=O)CCNCc1ccoc1-c1ccc2ncnc(Nc3ccc(OCc4ccccc4)cc3)c2c1`, the inhibition is -1.65%.
Still for that read-out and setting: for `COc1cc2c(cc1Nc1nc(Nc3cccc(F)c3C(N)=O)c3cc[nH]c3n1)N(C(=O)CN1CCN(C(C)C)CC1)CC2` the value was -4.19%.
In the case of `CN1CCC(n2cnc(-c3ccc(F)cc3)c2-c2ccnc(NCCO)n2)CC1`, the inhibition was determined as 1.26%.
For `CCn1c(-c2nonc2N)nc2cncc(C(=O)NCCNC)c21`, the inhibition stood at 0.85%.
With `OCCCNc1nccc(-c2c(-c3ccc(F)cc3)nn3cc(C(F)(F)F)ccc23)n1`, the inhibition is -7.33%.
With `NS(=O)(=O)c1ccc(N/N=C2\C(=O)Nc3ccc(C(=O)NCc4ccncc4)cc32)cc1`, the inhibition was -3.37%.
Same read-out and setting: for `CC1(C)CC(n2cnc(-c3ccc(F)cc3)c2-c2ccnc(N)n2)CC(C)(C)N1` the value was 2.12%; for `COC(=O)Nc1nc2ccc(Oc3ccc(NC(=O)Nc4cc(C(F)(F)F)ccc4F)cc3)cc2s1`, 60.1%; for `COc1c(C(N)=O)cc(-c2ccc(Cl)cc2)cc1-c1ccc(S(N)(=O)=O)cc1`, 1.44%.

The term inhibition denotes the drop in the measured response relative to a control, in per cent.
